Laboratory results as given in the supplement of paper PMC10849652.
The full data set covers some 8,800 targets. This sample favours those with a hit. About 0.5% of all pairs of compound and target were hits. A number with no mark means an inactive call.

Columns and labels:
Assay in all cases: log2 fold change, soluble protein after heating vs DMSO (PISA); higher = thermal stabilisation; K562 lysate, 10 uM; active = over 0.2 and 3.5 SD of the protein, either way, in both replicates (recomputed)
[1] = compound: C=CC(=O)N1CCC[C@@H](n2nc(-c3ccc(Oc4ccccc4)cc3)c3c(N)ncnc32)C1 [ibrutinib]
Method in brief: (§1)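 To prepare the extract, K562 pellets were dounce-homogenised in PBS pH 7.4 with 1 mM MgCl2, giving crude material at 1 mg/mL protein. This was treated with 10 μM compound for 30 min, then heated in aliquots for 3 min over 48°C-58°C before pooling and addition of NP-40 to 0.5% at 4°C. Centrifugation at 21,000xg for 90 min left soluble protein in the supernatant, which TMTpro 16plex LC-MS/MS quantified with equalised channel sums. Results are log-two fold changes in thermal stability compared with solvent controls, from duplicates.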

[2] = compound: CC(=O)c1cnc2ccc(-c3cc(Cl)c(O)c(Cl)c3)nc2c1N[C@H]1CC[C@H](CN(C)C)CC1
Method in brief: as §1

[3] = compound: CC(C)(C)Cn1c(N)nc2ccc(-c3[nH]c(C(C)(C)C)nc3-c3ccc(F)cc3)nc21 [ralimetinib]
Method in brief: as §1

[4] = compound: CC(C)(O)CC(=O)NCCn1ccc2ncnc(Nc3ccc(Oc4cccc(C(F)(F)F)c4)c(Cl)c3)c21
Method in brief: as §1

[5] = compound: CC(C)C1=C2N=C(C=C(N2N=C1)NCC3=CC=CC=C3)NCCCCCCN
Method in brief: as §1

[6] = compound: CC1=C(C(CC(=O)N1)C2=CC=C(C=C2)C(F)(F)F)C(=O)NC3=C(C=C4C(=C3)C=NN4)F
Method in brief: as §1

[7] = compound: CC1=C(C2=C(C=C1)C(=O)C3=CC=CC=C3N2CCCN)C
Method in brief: as §1

[8] = compound: CC1=C(C=C(C=C1)NC(=O)C2=CC(=CC=C2)C(C)(C)C#N)NC3=CC4=C(C=C3)N=CN(C4=O)C
Method in brief: as §1

[9] = compound: CC1=C(C=C(C=C1)NC(=O)C2=CC(=CC=C2)N(C)C)NC(=O)C3=CC=C(C=C3)O
Method in brief: as §1

[10] = compound: CC1=CC=C(C=C1)SC2=C3C=C(SC3=CN=C2)C(=O)N
Method in brief: as §1

[11] = compound: CCCS(=O)(=O)Nc1ccc(F)c(C(=O)c2c[nH]c3ncc(-c4ccc(Cl)cc4)cc23)c1F [vemurafenib]
Method in brief: as §1

[12] = compound: CCCS(=O)(=O)Nc1ccc(F)c(C(=O)c2c[nH]c3ncc(Cl)cc23)c1F
Method in brief: as §1

[13] = compound: CCN(CCCOc1ccc2c(Nc3cc(CC(=O)Nc4cccc(F)c4)[nH]n3)ncnc2c1)CCOP(=O)(O)O [barasertib]
Method in brief: as §1

[14] = compound: CC[C@@H]1C(=O)N(C)c2cnc(Nc3ccc(C(=O)NC4CCN(C)CC4)cc3OC)nc2N1C1CCCC1
Method in brief: as §1

[15] = compound: CC[C@@H]1C(=O)N(C)c2cnc(Nc3ccc(C(=O)N[C@H]4CC[C@H](N5CCN(CC6CC6)CC5)CC4)cc3OC)nc2N1C(C)C [volasertib]
Method in brief: as §1

[16] = compound: CCn1c(C(=O)N(C2CC2)C2CC2)cc2c3c(ncn3C)c(Nc3cc(C)n(C)n3)nc21
Method in brief: as §1

[17] = compound: CCn1cc(-c2ccnc3[nH]c(-c4cccc(CN(C)C)c4)cc23)c(-c2ccc(NC(=O)N(C)C)cc2)n1
Method in brief: as §1

[18] = compound: CN1CCC(CNc2ccc3ncc(-c4cccc(OC(F)(F)F)c4)n3n2)CC1
Method in brief: as §1

[19] = compound: CN1CCN(CCOc2cc(OC3CCOCC3)c3c(Nc4c(Cl)ccc5c4OCO5)ncnc3c2)CC1 [saracatinib]
Method in brief: as §1

[20] = compound: CN1CCN(c2nc(C3=C(c4c[nH]c5ccccc45)C(=O)NC3=O)c3ccccc3n2)CC1 [sotrastaurin]
Method in brief: as §1

UniProt Q92615, sequence (Q92615 whole entry, looked up): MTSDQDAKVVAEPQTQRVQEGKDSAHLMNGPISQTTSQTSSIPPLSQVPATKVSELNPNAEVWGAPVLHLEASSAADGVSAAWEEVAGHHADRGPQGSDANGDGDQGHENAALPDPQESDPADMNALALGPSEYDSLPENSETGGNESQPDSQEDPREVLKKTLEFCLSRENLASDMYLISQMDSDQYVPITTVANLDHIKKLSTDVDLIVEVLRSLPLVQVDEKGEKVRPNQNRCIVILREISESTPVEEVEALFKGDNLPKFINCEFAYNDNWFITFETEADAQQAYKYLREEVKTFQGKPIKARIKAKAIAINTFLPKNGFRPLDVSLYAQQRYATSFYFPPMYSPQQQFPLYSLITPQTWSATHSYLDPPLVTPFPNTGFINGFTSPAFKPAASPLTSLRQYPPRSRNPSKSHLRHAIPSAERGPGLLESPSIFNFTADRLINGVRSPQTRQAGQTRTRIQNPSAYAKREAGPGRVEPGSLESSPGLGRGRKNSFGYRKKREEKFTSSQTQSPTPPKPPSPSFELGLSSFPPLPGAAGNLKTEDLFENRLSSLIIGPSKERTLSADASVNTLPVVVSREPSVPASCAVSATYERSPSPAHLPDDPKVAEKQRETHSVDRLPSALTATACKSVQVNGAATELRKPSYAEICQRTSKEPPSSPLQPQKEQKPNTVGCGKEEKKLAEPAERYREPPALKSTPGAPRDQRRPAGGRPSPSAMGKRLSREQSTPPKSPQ
UniProt Q93074, sequence (Q93074 whole entry, looked up): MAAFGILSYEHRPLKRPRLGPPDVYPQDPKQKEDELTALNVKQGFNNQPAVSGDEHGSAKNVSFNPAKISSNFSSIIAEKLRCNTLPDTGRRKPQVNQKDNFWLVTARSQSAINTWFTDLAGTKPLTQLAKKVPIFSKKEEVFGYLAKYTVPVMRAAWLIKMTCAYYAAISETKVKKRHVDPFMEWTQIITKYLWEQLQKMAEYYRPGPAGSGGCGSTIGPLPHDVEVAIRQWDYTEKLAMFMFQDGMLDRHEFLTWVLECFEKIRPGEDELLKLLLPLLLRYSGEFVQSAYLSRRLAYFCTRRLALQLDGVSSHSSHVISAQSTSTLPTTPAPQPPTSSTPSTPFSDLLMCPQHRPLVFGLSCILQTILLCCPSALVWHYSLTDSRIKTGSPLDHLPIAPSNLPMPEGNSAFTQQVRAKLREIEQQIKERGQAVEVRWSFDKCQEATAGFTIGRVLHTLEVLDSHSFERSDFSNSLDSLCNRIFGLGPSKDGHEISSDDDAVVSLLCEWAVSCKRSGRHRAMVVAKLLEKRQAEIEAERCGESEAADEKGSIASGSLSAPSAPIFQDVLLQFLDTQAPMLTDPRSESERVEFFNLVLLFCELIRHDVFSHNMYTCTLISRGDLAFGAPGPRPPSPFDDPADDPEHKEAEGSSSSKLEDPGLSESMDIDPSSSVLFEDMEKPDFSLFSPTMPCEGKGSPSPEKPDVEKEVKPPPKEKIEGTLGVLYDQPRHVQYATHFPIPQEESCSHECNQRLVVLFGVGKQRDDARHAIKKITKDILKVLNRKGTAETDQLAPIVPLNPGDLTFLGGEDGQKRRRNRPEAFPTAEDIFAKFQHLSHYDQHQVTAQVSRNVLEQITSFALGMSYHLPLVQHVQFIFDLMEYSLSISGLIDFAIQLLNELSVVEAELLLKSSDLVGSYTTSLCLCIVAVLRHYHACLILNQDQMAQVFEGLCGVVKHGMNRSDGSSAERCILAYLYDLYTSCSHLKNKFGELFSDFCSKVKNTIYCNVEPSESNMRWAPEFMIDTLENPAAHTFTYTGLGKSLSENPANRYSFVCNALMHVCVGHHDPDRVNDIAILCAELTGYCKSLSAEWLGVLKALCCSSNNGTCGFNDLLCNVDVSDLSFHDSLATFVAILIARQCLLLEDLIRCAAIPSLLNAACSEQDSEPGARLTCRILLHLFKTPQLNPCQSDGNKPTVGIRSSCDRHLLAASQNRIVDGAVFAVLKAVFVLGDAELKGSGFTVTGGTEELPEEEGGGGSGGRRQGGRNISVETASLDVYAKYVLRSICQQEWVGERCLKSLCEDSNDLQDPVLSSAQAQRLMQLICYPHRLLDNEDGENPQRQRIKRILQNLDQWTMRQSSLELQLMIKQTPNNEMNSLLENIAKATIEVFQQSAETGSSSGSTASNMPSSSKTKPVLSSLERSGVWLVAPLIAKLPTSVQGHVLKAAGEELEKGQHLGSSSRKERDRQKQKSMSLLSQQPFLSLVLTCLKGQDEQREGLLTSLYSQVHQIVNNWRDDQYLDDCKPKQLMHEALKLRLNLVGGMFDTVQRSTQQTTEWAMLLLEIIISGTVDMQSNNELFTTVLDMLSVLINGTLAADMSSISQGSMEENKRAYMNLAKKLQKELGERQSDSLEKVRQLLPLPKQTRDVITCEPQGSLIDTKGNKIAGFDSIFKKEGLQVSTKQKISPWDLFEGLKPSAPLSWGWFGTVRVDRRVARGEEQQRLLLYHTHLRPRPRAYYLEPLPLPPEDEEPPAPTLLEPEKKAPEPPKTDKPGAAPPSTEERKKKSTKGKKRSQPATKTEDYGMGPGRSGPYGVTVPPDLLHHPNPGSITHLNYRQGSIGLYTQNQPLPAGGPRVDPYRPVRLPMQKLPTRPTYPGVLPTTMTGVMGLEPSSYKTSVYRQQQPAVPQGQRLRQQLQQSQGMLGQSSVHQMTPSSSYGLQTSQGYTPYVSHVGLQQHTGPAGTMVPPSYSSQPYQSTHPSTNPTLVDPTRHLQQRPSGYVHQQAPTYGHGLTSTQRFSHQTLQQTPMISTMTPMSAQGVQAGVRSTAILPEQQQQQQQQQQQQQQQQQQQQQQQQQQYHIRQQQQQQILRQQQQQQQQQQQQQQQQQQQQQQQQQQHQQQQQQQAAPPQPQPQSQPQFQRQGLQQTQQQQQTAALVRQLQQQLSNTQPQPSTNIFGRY
UniProt P49916, sequence (P49916 whole entry, looked up): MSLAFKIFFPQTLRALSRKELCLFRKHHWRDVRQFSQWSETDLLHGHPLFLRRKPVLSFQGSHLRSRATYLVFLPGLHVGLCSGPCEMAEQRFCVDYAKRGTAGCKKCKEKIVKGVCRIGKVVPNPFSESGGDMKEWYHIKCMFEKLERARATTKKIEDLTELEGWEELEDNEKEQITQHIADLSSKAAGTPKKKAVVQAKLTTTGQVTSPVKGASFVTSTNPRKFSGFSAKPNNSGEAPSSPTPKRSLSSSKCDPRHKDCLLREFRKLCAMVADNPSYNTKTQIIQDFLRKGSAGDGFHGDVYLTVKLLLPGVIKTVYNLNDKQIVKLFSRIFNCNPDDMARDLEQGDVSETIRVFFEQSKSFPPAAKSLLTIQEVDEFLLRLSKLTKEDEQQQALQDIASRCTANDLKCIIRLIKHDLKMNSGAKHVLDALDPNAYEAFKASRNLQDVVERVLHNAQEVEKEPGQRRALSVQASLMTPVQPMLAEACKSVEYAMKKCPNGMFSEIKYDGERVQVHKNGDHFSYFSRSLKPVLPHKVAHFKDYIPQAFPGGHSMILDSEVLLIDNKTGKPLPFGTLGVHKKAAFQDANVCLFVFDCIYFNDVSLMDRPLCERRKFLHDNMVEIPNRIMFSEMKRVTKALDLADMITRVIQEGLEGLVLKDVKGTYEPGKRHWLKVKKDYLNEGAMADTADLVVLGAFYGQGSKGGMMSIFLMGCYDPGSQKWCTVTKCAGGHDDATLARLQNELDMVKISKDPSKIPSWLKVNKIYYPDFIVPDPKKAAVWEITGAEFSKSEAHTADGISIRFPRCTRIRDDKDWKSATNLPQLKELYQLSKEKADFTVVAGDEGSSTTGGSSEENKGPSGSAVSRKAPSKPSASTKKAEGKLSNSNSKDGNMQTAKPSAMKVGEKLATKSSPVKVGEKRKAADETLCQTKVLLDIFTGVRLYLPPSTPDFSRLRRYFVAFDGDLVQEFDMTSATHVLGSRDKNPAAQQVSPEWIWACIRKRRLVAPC
UniProt P48059, sequence (P48059 whole entry, looked up): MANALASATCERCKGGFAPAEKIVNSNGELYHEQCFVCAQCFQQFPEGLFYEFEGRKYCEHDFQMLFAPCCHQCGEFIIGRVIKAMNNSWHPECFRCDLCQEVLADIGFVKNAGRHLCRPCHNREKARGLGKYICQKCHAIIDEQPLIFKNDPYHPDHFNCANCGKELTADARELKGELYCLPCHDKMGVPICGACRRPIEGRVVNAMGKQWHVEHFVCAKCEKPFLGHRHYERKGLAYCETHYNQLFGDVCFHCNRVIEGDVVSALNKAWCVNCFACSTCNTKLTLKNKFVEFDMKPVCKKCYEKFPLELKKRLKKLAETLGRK
UniProt P14174, sequence (P14174 whole entry, looked up): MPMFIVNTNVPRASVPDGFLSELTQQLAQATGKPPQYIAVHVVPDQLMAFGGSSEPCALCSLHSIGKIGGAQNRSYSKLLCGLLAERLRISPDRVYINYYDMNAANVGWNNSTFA
UniProt Q9UBU8, sequence (Q9UBU8 whole entry, looked up): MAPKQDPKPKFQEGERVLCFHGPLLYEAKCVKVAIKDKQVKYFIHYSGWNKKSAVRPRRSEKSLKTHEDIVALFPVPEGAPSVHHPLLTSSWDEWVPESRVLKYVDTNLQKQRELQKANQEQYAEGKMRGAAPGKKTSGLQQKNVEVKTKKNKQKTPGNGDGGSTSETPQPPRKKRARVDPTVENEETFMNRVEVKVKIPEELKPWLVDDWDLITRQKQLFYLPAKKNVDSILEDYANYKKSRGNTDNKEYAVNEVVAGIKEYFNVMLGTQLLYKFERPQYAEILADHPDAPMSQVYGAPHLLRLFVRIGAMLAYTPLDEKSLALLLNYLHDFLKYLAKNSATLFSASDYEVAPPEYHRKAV
UniProt Q9GZY8, sequence (Q9GZY8 whole entry, looked up): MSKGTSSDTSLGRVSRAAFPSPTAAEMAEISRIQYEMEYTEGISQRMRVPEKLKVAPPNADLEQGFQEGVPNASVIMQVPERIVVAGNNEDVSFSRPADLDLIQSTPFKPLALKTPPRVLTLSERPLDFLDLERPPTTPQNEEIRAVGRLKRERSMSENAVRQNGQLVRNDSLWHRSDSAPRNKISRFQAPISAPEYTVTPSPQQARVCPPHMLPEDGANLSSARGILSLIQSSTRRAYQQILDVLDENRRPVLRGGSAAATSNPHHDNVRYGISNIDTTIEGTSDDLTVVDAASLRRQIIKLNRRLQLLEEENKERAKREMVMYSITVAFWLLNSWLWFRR

| Target | log2 fold change [1] | log2 fold change [2] | log2 fold change [3] | log2 fold change [4] | log2 fold change [5] | log2 fold change [6] | log2 fold change [7] | log2 fold change [8] | log2 fold change [9] | log2 fold change [10] | log2 fold change [11] | log2 fold change [12] | log2 fold change [13] | log2 fold change [14] | log2 fold change [15] | log2 fold change [16] | log2 fold change [17] | log2 fold change [18] | log2 fold change [19] | log2 fold change [20] |
| --- | --- | --- | --- | --- | --- | --- | --- | --- | --- | --- | --- | --- | --- | --- | --- | --- | --- | --- | --- | --- |
| LIMS1 isoform 3 (UniProt P48059) | 0.003 | 0.033 | 0.003 | 0.023 | -0.036 | -0.012 | -0.01 | 0.052 | -0.023 | -0.006 | -0.055 | -0.006 | 0.014 | 0.008 | 0.024 | -0.002 | -0.005 | 0.045 | 0.014 | -0.162 |
| LYAR (UniProt Q9NX58) | -0.009 | -0.035 | -0.011 | 0.016 | 0.004 | 0.03 | -0.012 | 0.016 | 0.015 | 0.038 | 0.011 | 0.005 | -0.024 | 0.005 | 0.003 | -0.027 | 0.312 (active) | -0.128 | 0.028 | -0.039 |
| MAPKAPK2 (UniProt P49137) | 0.05 | 0.385 (active) | -0.011 | 0.016 | -0.046 | 0.003 | 0.002 | -0.056 | 0.026 | 0 | 0.011 | -0.043 | 0 | -0.015 | -0.032 | 0.009 | -0.032 | 0.002 | -0.037 | -0.015 |
| MED12 isoform 2 (UniProt Q93074) | 0.004 | -0.019 | 0.022 | -0.009 | -0.005 | 0.009 | 0.003 | -0.005 | 0.037 | 0.02 | -0.075 | 0.005 | 0.057 | -0.012 | -0.065 | 0.037 | 0.002 | -0.066 | 0.026 | 0.022 |
| MORF4L1 isoform 2 (UniProt Q9UBU8) | -0.038 | -0.012 | 0.011 | -0.062 | 0.019 | -0.034 | -0.089 | 0.01 | 0.003 | 0.021 | 0.034 | -0.017 | 0.007 | 0.016 | 0 | -0.005 | -0.036 | 0.131 | 0.038 | 0.019 |
| MAP4K4 isoform 3 (UniProt O95819) | -0.052 | -0.021 | -0.065 | -0.002 | 0.046 | 0.067 | -0.042 | -0.022 | 0.062 | -0.056 | -0.185 | -0.119 | -0.029 | -0.071 | 0.011 | -0.011 | 0.169 | -0.158 | 0.082 | – |
| MFF isoform 2 (UniProt Q9GZY8) | 0.007 | -0.044 | -0.03 | -0.033 | -0.052 | 0 | 0.004 | 0.032 | 0.022 | -0.024 | 0.019 | 0.027 | 0.027 | 0.032 | -0.014 | 0.035 | -0.234 (active) | 0.036 | 0.011 | -0.044 |
| LARP4B (UniProt Q92615) | 0 | 0.005 | 0.055 | 0.069 | -0.02 | -0.006 | 0.03 | -0.094 | 0.037 | 0.014 | -0.014 | 0.011 | -0.033 | -0.029 | -0.042 | 0.08 | -0.116 | 0.038 | 0.011 | -0.019 |
| MRPL15 (UniProt Q9P015) | 0.003 | -0.078 | -0.024 | -0.056 | -0.01 | -0.007 | -0.133 | 0.032 | 0.009 | -0.023 | 0.004 | 0.025 | -0.04 | 0.024 | -0.018 | -0.062 | -0.509 (active) | 0.174 | -0.07 | 0.023 |
| LIG3 (UniProt P49916) | -0.006 | 0.007 | 0.063 | 0.023 | -0.002 | -0.018 | 0.04 | -0.015 | 0.028 | 0.015 | -0.029 | -0.003 | 0.019 | -0.127 | -0.028 | 0.031 | -0.033 | -0.011 | 0.018 | 0.009 |
| MRPL46 (UniProt Q9H2W6) | -0.101 | 0.018 | 0.048 | 0.026 | -0.064 | -0.002 | 0.005 | -0.002 | 0.026 | 0.021 | 0.058 | -0.001 | -0.015 | 0.115 | 0.044 | 0.064 | 0.523 (active) | -0.029 | 0.024 | 0.032 |
| MIF (UniProt P14174) | 0.101 | -0.057 | -0.002 | 0.01 | 0.003 | -0.095 | 0.009 | -0.004 | -0.019 | 0.049 | 0.025 | -0.047 | -0.02 | 0 | -0.025 | 0.021 | -0.274 | 0.084 | 0.002 | 0.002 |
| LZTR1 (UniProt Q8N653) | -0.074 | -0.441 | -0.023 | 0.102 | 0.009 | 0.048 | -0.014 | -0.001 | 0.113 | 0.041 | 0.026 | -0.118 | 0.081 | 0.002 | -0.125 | -0.012 | 0 | -0.047 | -0.031 | 0.065 |
| MAP7D3 (UniProt Q8IWC1) | -0.073 | 0.005 | 0.023 | -0.019 | -0.22 | 0.035 | 0.009 | 0.046 | 0.087 | -0.039 | -0.153 | -0.039 | -0.031 | -0.056 | 0.018 | 0.029 | -0.053 | -0.006 | -0.019 | -0.024 |
| LZTS1 (UniProt Q9Y250) | 0.104 | -0.008 | 0.049 | -0.176 | 0.116 | -0.028 | -0.233 | 0.705 | -0.111 | -0.007 | -0.047 | -0.034 | 0.218 | 0.042 | 0.074 | -0.53 | 0.493 | -0.132 | 0 | -0.116 |
| L3HYPDH (UniProt Q96EM0) | -0.004 | 0.039 | -0.021 | -0.004 | 0.004 | -0.044 | -0.001 | 0.032 | 0.018 | -0.024 | 0.04 | 0.033 | 0.015 | 0.002 | -0.017 | 0.011 | 0.01 | 0.012 | -0.027 | -0.008 |
